Source: PubChem
IMPase inh = cell-permeable inhibitors of inositol monophosphatase (IMPase); P97697; CHO-M1 cells, IP1 accumulation, HTRF TR-FRET ratio; inhibition (IP1 accumulation), % at 46.1 µM; 120,000 tested, under 10 active; AID 901; active means well fitted curve in the direction sought with a large enough effect in the signal ratio, not every such curve was filed as active; inconclusive means small, poorly fitted or top-dose-only effect, or a change in a side signal; inactive means no such curve, though single readings can be large or run the other way; the % refers to the signal ratio;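 further: cells stimulated with carbachol in lithium chloride buffer; plate controls were DMSO basal wells for no effect and reference inhibitor wells for full effect; higher means more IMPase inhibition seen as more IP1 and lower FRET ratio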
Target sequence (P97697 whole entry, looked up): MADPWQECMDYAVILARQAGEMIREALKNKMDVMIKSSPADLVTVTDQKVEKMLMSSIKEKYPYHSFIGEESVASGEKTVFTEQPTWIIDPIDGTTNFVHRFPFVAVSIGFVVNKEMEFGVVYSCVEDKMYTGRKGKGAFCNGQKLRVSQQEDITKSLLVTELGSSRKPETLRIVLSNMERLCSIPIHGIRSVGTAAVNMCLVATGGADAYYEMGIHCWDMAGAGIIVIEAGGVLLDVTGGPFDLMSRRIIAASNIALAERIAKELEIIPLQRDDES
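Elevated IP1 in lysates lowers TR-FRET signal (665/620 ratio and 620 channel reported). Cells were CHO-M1, given carbachol (50 uM as added) plus 50mM LiCl, pH 7.4, 30 min, 37C; compounds titrated up to 46 uM; AC50 by Hill equation.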
IMPase Li inh = cell-permeable IMPase inhibitors with lithium potentiation; CHO-M1 cells, IP1 TR-FRET (IP-One), carbachol + lithium; Potency, µM (series often up to 59.4 µM), for the others: at the top dose activity, negative = IMPase inhibition, actives largely listed as inhibitors; AID 1457; 210,000 compounds, 0.35% hits;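 further: IP1 builds up when IMPase is blocked and the TR-FRET signal falls; potency means the concentration at half of the fitted maximal effect; plate controls were basal vehicle for no effect and high inhibitor control for full effect; nearly all actives have a fitted effect of over 50% in size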
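Concentration–response in CHO-M1 cells, lithium-potentiated; 30 min at 37C. IP1 detected by competitive TR-FRET after 10 min lysis at RT. Hill-fitted AC50.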
12-hLO inh = inhibitors of human 12-lipoxygenase (ALOX12). AID 1452. Potency, µM (highest dose often 57.1 µM), for inactives: top-dose activity change, negative = inhibition, most hits filed as inhibitors. purified 12-hLO, xylenol orange hydroperoxide absorbance. P18054. 150,000 compounds, 0.12% hits; further: potency means the concentration at half of the fitted maximal effect; nearly all actives have a fitted effect of over 55% in size
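Purified human 12hLO (150 nM final) was preincubated with compounds for 15 min at room temperature in 25 mM Hepes pH 7.0, 0.01% Triton X-100, then reacted with 40 uM arachidonic acid for 30 min. Hydroperoxide was detected with ferrous iron/xylenol orange.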
PNC assembly inh = inhibitors of perinucleolar compartment assembly | 140,000 compounds, 3.1% hits | AID 2417 | PC3M PTB-GFP, PNC prevalence imaging, 16 h; active compounds read low | activity change (PNC), negative = inhibition, % at 10 µM;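 active means readout at or below -70, meaning at least 70% loss of cells showing the perinucleolar compartment, a nuclear body marking cancer cells; inconclusive means readout between -30 and a set limit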;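 further: plate controls were DMSO wells for no effect and camptothecin positive control wells for full effect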
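PC3M cells stably expressing PTB-GFP, 750–1000 cells/well, treated 16 h at 37 °C with compound (23 nl of library stock), in duplicate. After paraformaldehyde fixation and Hoechst stain, imaged at 20x; PNC prevalence scored by image analysis.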
* = called active by the depositor; ? = inconclusive; . = no result given; [ ] = another dose, or the depositor's remark. This excerpt belongs to a sample that is enriched for hits. Unless noted, the call rests on the fitted dose curve; in most records, active means well fitted curve in the direction sought with a large enough effect; inconclusive means small, poorly fitted or top-dose-only effect, or another doubt; inactive means no such curve, though single readings can be large; an effect the other way counts as inactive or inconclusive. Unless noted, on the % scale 0 is the no-effect control and ±100 the full control effect.

SMILES	IMPase inh	IMPase Li inh	12-hLO inh	PNC assembly inh
CCNS(=O)(=O)c1cccc(C(=O)c2c(C)cc3ccccn23)c1	.	-2%	-6%	-90*
C=CCn1c(SCC(=O)c2ccc(OC)cc2)nnc1-c1cc2cccc(OC)c2o1	6	-5%[38.3 µM]	-8%	-123*
CCOC(=O)C1=C(NC(=S)NC(=O)c2ccccc2)c2ccccc2CC1C(C)C (stereo unspecified)	1	15%	-23%	-96*
CCCn1c(N2CCN(CC(=O)NCc3cccs3)CC2)nc2ccccc21	9	3%	-7%	-87*
CC1=C(C(=O)OC2CCCC2)C(c2ccc(F)cc2F)CC(=O)N1 (stereo unspecified)	5	.	.	.
O=C(CN(CC1CCCO1)C(=O)CCC(=O)Nc1ccccn1)NCc1ccccc1 (stereo unspecified)	-4	-1%	-1%	-100*
Cc1ccc(P(=Nc2ccccc2)(N2CCOCC2)N2CCOCC2)o1	8	28%[38.3 µM]	4%	-92*
Cc1ccc(NS(=O)(=O)c2ccc(C)c(C(=O)N3CCN(C)CC3)c2)cc1	-1	2%[38.3 µM]	0%	9
Cc1c(C(=O)OC2CCCC2)[nH]c2c1C(=O)CC(c1ccco1)C2 (stereo unspecified)	?	26%[38.3 µM]	-6%	-108*
CCCCNC(=O)CCNS(=O)(=O)c1ccc(Br)cc1	-2	-2%	2%	25
COc1ccccc1C(=O)NCc1ccccc1	7	10%	-9%	-114*
CCOC(=O)N1CCC(N2Cc3cccc(C(=O)NCc4ccccc4OC)c3C2=O)CC1	-2	13%	-5%	-100*
Cc1ccc(NC(=O)Cn2nnc(-c3ccccc3NC(=O)c3cccs3)n2)cc1	-2	30%[38.3 µM]	4%	-88*
CCCOc1ccc(/C(O)=C2/C(=O)C(=O)N(CCOC)C2c2cccnc2)cc1 (stereo unspecified)	-12	11µM*	-4%	13
Cc1ccc2c(c1)C(O)(CC(=O)/C=C/C=C/c1ccccc1)C(=O)N2 (stereo unspecified)	.	8%	-1%	-92*
CC1(C)O[C@H]2C[C@@H]3[C@H]4CCC5=CC(=O)C=C[C@]5(C)[C@@]4(F)[C@@H](O)C[C@]3(C)[C@]2(C(=O)CO)O1	.	-4%	-1%[0.00818 µM]	.
COC(=O)c1ccc(C(NC(=O)c2ccco2)[C@]2(C)C[C@H]2C2CCCCC2)cc1 (stereo partly specified)	.	2%	-4%	.
Cc1ccccc1OCC(=O)Nc1ccc2oc(-c3ccc(F)cc3)nc2c1	-1	.	.	.
Cc1nc(SCC(=O)NCCc2ccccc2)c2oc3ccccc3c2n1	0	6.3µM*	7%	-100*
Cc1c(Br)c([N+](=O)[O-])nn1CC(=O)Nc1c(C)n(C)n(-c2ccccc2)c1=O	14	2%	7%	4
COC(=O)C1CCN(C(=O)C(C)Oc2ccc(Cl)cc2Cl)CC1 (stereo unspecified)	-1	48%[38.3 µM]	-13%	-87*
CCc1ccccc1NC(=O)c1nnn(CC(=O)Nc2cccc(C)c2C)c1N	?	10µM*	-1%	21
CCOC(=O)C1CCCN(c2cc(C)nc3cc(-c4ccc(F)cc4)nn23)C1 (stereo unspecified)	8	9%[38.3 µM]	-10%	-90*
CCOC(=O)Nc1ccc(S(=O)(=O)N2CCC(C)CC2)cc1	.	7%	.	.
CCN(CC)c1ncnc2scc(C3COc4ccccc4O3)c12 (stereo unspecified)	?	21%	-2%	-100*
SMILES	IMPase inh	IMPase Li inh	12-hLO inh	PNC assembly inh
Cc1ccc(N2CC(C(=O)N/N=C/c3cccc([N+](=O)[O-])c3)CC2=O)cc1 (stereo unspecified)	?	5%[38.3 µM]	1%	-83*
COc1cccc(-c2nn3c(-c4ccco4)nnc3s2)c1	-7	11µM*	-20%	-14
Cc1cc(NC(=O)CCC2CCCC2)no1	-11	17%[38.3 µM]	3%	?
O=C(C1=C(O)C(=O)N(CC2CCCO2)C1c1cccnc1)c1ccco1 (stereo unspecified)	?	13µM*	-9%	-10
COc1cccc(NC(=O)CN2CCN(S(=O)(=O)c3ccc(C(C)C)cc3)CC2)c1	10	28%[38.3 µM]	2%	-28
N=c1n(CC(=O)c2ccc([N+](=O)[O-])cc2)c2ccccc2n1Cc1ccccc1Cl	.	1%	0%	-88*
COc1ccc(Nc2c([N+](=O)[O-])ccc3c2=NC2(CCCCC2)N=3)cc1	.	50%	.	.
CCOC(=O)CSc1nc2c(c(=O)[nH]c(=O)n2C)n1CCc1ccccc1	-1	10%[38.3 µM]	3%	?
N=C(N)SCc1cccc(-c2nc3ccccc3c(=O)o2)c1	.	-6%	4%[11.4 µM]	.
CCCCn1c(=S)[nH]c2c(oc3ccc(Cl)cc32)c1=O	-23	10µM*	-5%	48
COc1ccc(NC(=O)c2sc3nc(-c4ccc(OC)cc4)cc(C(F)(F)F)c3c2N)cc1	2	.	.	.
Cc1cccc2sc(N(CCCN(C)C)C(=O)c3nc4ccccc4s3)nc12	.	-3%	-1%	-118*
N#Cc1cnc(SCCc2ccccc2)nc1N	-2	7%[38.3 µM]	-6%	-83*
CC1=NOC(=O)/C1=C\c1ccc(-c2cccc(Cl)c2)o1	3	10%[38.3 µM]	-26%	56
Cc1ccc(Nc2nc(C3CC3)cs2)cc1	-1	11%	-21%	-119*
O=C1NC(c2ccccc2)C(C(=O)c2cccs2)=C1O (stereo unspecified)	?	-17%[38.3 µM]	-3%	-107*
O=C(Nc1ccccc1N1CCN(C(=O)c2ccc(Cl)cc2)CC1)c1ccc2c(c1)OCO2	0	32%[38.3 µM]	-20%	-102*
Cn1nc(C(=O)NC2CCCc3ccccc32)ccc1=O (stereo unspecified)	.	-2%	.	.
Cc1ccccc1NC(=O)CSc1nc2cc3c(cc2cc1C)CCC3	?	8%[38.3 µM]	4%	20
C[C@H]1Cc2c(COc3ccccc3)nc3c(c2CO1)CN(S(=O)(=O)c1ccc(Cl)c2nonc12)CC3	.	5%	-6%[11.4 µM]	.
COc1ccc(NC(=O)CCSCCC(=O)Nc2ccc(OC)cc2OC)c(OC)c1	.	-2%	-1%	?
C=CCOc1ccc(/C(O)=C2\C(=O)C(=O)N(CCOC)C2c2cccnc2)cc1 (stereo unspecified)	-19	10µM*	-2%	26
N#CC1=C(N)Oc2cc(N)ccc2C1c1cccnc1 (stereo unspecified)	.	0%	-2%	-9
Cc1nn(C)c(Cl)c1C(=O)NCC(=O)NCc1ccccc1	.	0%	.	.
COc1ccc(C(C)=O)cc1CSc1nnc(Nc2ccc(C)cc2)s1	.	4%	-4%	-113*
SMILES	IMPase inh	IMPase Li inh	12-hLO inh	PNC assembly inh
O=C(COC(=O)Cc1ccc(S(=O)(=O)N2CCCCC2)s1)Nc1ccc2c(c1)OCO2	8	9%[38.3 µM]	?	17
Cn1c(SCC(=O)Nc2cccnc2)nnc1-c1ccccc1F	.	8%	.	.
CCSc1nc2cc(C(=O)OC)ccc2c(=O)n1CC	-7	7%	4%	105
COC(=O)c1ccc2c(=O)n(CCN3CCOCC3)c(=S)[nH]c2c1	18	13%[38.3 µM]	-1%	-100*
Cc1cc(NC(=O)CSc2nc3c(sc4ccccc43)c(=O)n2CCCN2CCOCC2)n[nH]1	-3	?	1%	-83*
Cc1cc(C(=O)N/N=C2\CC(=O)CC(C)(C)C2)c(C)n1-c1ccccc1	.	7%	-6%	-95*
O=C(CSc1nc2ncccc2[nH]1)c1cccc([N+](=O)[O-])c1	-1	15%	5%	-113*
Cc1ccccc1OCC(=O)Nc1sc(C(=O)Nc2cccc(C)c2C)c(C)c1C#N	?	1µM*	-7%	19
